# PLC-gamma1 inh – PLC-gamma1 (human) inhibition, primary screen | P19174 | purified PLC-gamma1, fluorogenic substrate, fluorescence | inhibition, % at 12.2 µM | hit rate 0.84% among 370,000 | AID 720700; in the data active = inhibition above about 9.5%
# LEDGF integ inh – blocks HIV-1 LEDGF/p75-dependent DNA integration; TR-FRET IN-LEDGF/p75 DNA integration, Eu/Cy5; inhibition, % at 3.7 µM; hit rate 0.64% among 370,000;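 active = inhibition above the screen-wide mean plus 3 SD, cut at about 13% in these data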;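 note: signal is the Cy5 over europium emission ratio at 671 and 618 nm; 0% = plate median of compound wells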
# PLC-beta3 inh – inhibitors of human phospholipase C beta3; AID 720704; inhibition, % at 12.2 µM; Purified PLC-beta3, fluorogenic substrate, fluorescence; hit rate 0.18% among 370,000; in the data active = inhibition above about 11%;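 note: 0% = median of compound wells on plate and 100% = full blocker control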
# MBD2 DNA inh – MBD2-methylated oligo binding inhibition; Q9UBB5; TR-FRET, MBD2 binding to methylated oligonucleotide; inhibition, % at 4.4 µM; hit rate 0.31% among 370,000; in the data active = inhibition above about 13%
# UHRF1 MBD2 ctr – blocks human UHRF1 binding to methylated DNA; AID 687016; Q96T88; inhibition, % at 4.4 µM; hit rate 0.75% among 370,000; UHRF1 binding to methylated oligo, TR-FRET; in the data active = inhibition above about 21%;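 note: UHRF1 SRA domain binding a hemimethylated CpG hairpin DNA probe; 0% = median of test compound wells and 100% = reference inhibitor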
# IN multimer act – HIV-1 integrase multimerization activation, counter-screen. shares compounds with LEDGF integ inh. TR-FRET HIV-1 integrase multimerization, biochemical. activation, % at 7.7 µM. hit rate 17% among 2,000. AID 1053131; in the data active = activation above about 8.9%
# TR-FRET interf – counter-screen for LEDGF/p75 integration inhibitors: TR-FRET optical interference. TR-FRET optical interference counterscreen, HIV-1 IN multimerization. 2,000 tested, under 10 active. shares compounds with LEDGF integ inh. inhibition, % at 7.7 µM;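 active = inhibition above the mean over all tested compounds plus 3 SD, which no compound reached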;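 note: 0% = integrase with antibodies and DMSO and 100% = antibodies without integrase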
# LEDGF integ conf – LEDGF/p75-dependent HIV-1 integration inhibition, confirmation; shares compounds with LEDGF integ inh; TR-FRET LEDGF/p75-dependent HIV-1 integration, biochemical; inhibition, % at 3.7 µM; hit rate 36% among 2,000; AID 1053136; in the data active = inhibition above about 14%
# Numbers without * were called inactive; nt = no result shown. Hits are enriched below; roughly 2.3% of the tested compounds scored in any of these assays.
SMILES,PLC-gamma1 inh,LEDGF integ inh,PLC-beta3 inh,MBD2 DNA inh,UHRF1 MBD2 ctr,IN multimer act,TR-FRET interf,LEDGF integ conf
COc1ccc(-c2c(Cc3ccccc3)nc(NC(=O)c3ccccc3F)n2C)cc1,-2,20*,-6,5,-1,2,-10,17*
C=CCCC1CN(Cc2ccc(OC)cc2)S(=O)(=O)c2c(cccc2N(C)S(=O)(=O)c2ccc(C)cc2)O1 (centres undefined),2,89*,0,0,-2,2,-10,-8
CC(C)c1cccc(-c2csc(C(C)(O)c3ccccc3)n2)c1 (centres undefined),2,16*,1,1,1,0,-1,-10
CCCCN1C(=O)N2Cc3ccccc3C2CS1(=O)=O (centres undefined),-1,8,3,0,1,nt,nt,nt
COc1cc2c(cc1OC)C(c1ccc(Br)cc1)NC(=O)C2 (centres undefined),-3,-5,-6,1,2,nt,nt,nt
COc1ccc(OC)c(CNC(=O)CCNC(=O)Cn2ccc3ccccc3c2=O)c1,7,47*,4,-2,3,-1,4,3
Cc1nn(C)c(C)c1/C=N/NC(=O)CCn1cc([N+](=O)[O-])cn1,-2,15*,2,6,0,0,0,-1
CCc1nnc(NC(=O)CCC(=O)NCc2ccc(OC)cc2)s1,0,4,0,-1,0,nt,nt,nt
Cc1nc2sc(C(=O)NCc3ccc4c(c3)OCO4)c(N)c2c(C)c1Cl,-140,-3,-205,3,0,nt,nt,nt
Cc1cc(C(=O)NCc2cccs2)no1,3,-2,3,0,6,nt,nt,nt
CCC/C(C(=O)NCCO)=C1/c2ccccc2C(=O)N1c1ccccc1,4,18*,-2,4,4,-3,11,3
O=C1c2cccnc2-c2ncccc21,2,1,1,2,-1,nt,nt,nt
COC(=O)[C@H](C(C)C)N(CCCc1cn(Cc2ccc(C)cc2)nn1)S(=O)(=O)c1ccc(F)cc1Br,-3,-3,0,-5,1,nt,nt,nt
Cc1c(NS(=O)(=O)c2cc(C(=O)NCC3CCCO3)cc(Cl)c2Cl)c(=O)n(-c2ccccc2)n1C (centres undefined),3,-1,-3,2,0,nt,nt,nt
COc1cccc(NC(=O)c2cc(OC)c(OC)c(OC)c2Br)c1,0,14*,1,4,-1,1,-4,2
CCOC(=O)CC1C(=O)NCCN1C(=O)c1ccc(F)cc1F (centres undefined),-1,0,1,1,0,nt,nt,nt
CSc1ccc(/C=N\Nc2nncn2N)cc1,2,40*,-10,3,15,-1,3,-5
c1ccc(Cn2c(SC3CCCCC3)nnc2-c2cccnc2)cc1,0,-2,-1,0,-2,nt,nt,nt
CCOc1cc(/C=C2\C(=O)N(Cc3ccco3)C(C)=C2C(=O)OC)ccc1O,-7,14*,-18,-9,1,1,-5,-4
COCCCNC(=O)c1ccc2c(c1)NC(=O)C(C)(C)O2,1,0,4,2,0,nt,nt,nt
COc1cccc(N2CCN(CC(=O)N(C)Cc3ccccc3Cl)CC2)c1,-1,-2,-2,2,1,nt,nt,nt
CCCCn1c(NC(=O)C2CCCCC2)nc2ccccc21,3,28*,10,2,0,1,-3,17*
COC(=O)C1CN(Cc2cn(Cc3ccc(OC)cc3)nn2)CCS(=O)(=O)N1Cc1ccc(Cl)cc1 (centres undefined),0,2,0,-4,0,nt,nt,nt
Cn1ccc2ccc(-c3ccc4c(c3)[C@]3(CCC[C@@H](OCc5ccccc5)[C@@H]3NC(=O)CCc3ccccc3)C(=O)N4Cc3ccccc3)cc21,-1,-2,-2,-2,-1,nt,nt,nt
COC(=O)[C@H]1C[C@@]2(C)c3ccccc3N(S(=O)(=O)c3ccccc3)[C@H]2N1C(=O)CNC1CCCCC1,5,-1,3,0,0,nt,nt,nt
SMILES,PLC-gamma1 inh,LEDGF integ inh,PLC-beta3 inh,MBD2 DNA inh,UHRF1 MBD2 ctr,IN multimer act,TR-FRET interf,LEDGF integ conf
O=C1OC(/C=C/c2ccc(Cl)cc2)=NC/1=C/c1ccco1,-7,17*,-4,-1,6,1,-3,2
O=C(Nc1cccc(C2=NCCN2)c1)Nc1cccc(C2=NCCN2)c1,-1,18*,3,0,8,-3,12,18*
C[n+]1cccc2c(Br)ccc([O-])c21,8,45*,-6,-8,6,4,-13,61*
COc1cc(C(=O)Nc2nc(C)cc(C)n2)cc(OC)c1OC,1,59*,2,0,1,0,0,-6
Cc1ccc(F)cc1NC(=O)c1ccc(NS(=O)(=O)c2ccc(Br)s2)cc1,-3,0,-9,2,0,nt,nt,nt
COc1cc(CCNC2=CC(=O)c3ncccc3C2=O)ccc1O,3,29*,5,-22,-14,5,-16,60*
C[C@@H]1C=C(C(=O)NCc2ccccc2)O[C@H](OCc2ccc(CO)cc2)C1,5,16*,1,9,22*,0,2,1
C(=N\Nc1nncn1/N=C/c1ccco1)/c1ccco1,3,37*,0,-8,-4,1,-5,2
CCOC(=O)COc1ccc2c(C#N)c3ccccn3c2c1,-377,-4,-435,5,5,nt,nt,nt
CC1CCN(c2ccc(/C=N\Nc3nncn3N)cc2[N+](=O)[O-])CC1,8,47*,5,-6,4,2,-8,-15
COC(=O)C1=C(N)N(c2ccc(F)cc2)C2=C(C(=O)CCC2)C1c1ccc2c(c1)OCO2 (centres undefined),5,18*,2,-2,4,0,0,-10
O=C1CSC(c2ccco2)N1 (centres undefined),3,4,6,0,-3,nt,nt,nt
O=c1cc(C(F)(F)F)nc(-n2[nH]c3c(c2=O)CCCC3)[nH]1,-48,17*,-56,2,1,3,-10,-11
O=C(O)CC(CCc1ccccc1)OC1OC(CO)C(O)C(O)C1O (centres undefined),5,85*,3,12,15,87*,-441,92*
CC(=O)NC(C)C(=O)N1CCCC1C(=O)N1CCCC1C(=O)NC(C)C(=O)NC1C(=O)NC(CC(C)C)C(=O)NC2CCCCNC(=O)CCC(C(=O)NC(Cc3ccc(O)cc3)C(=O)O)NC(=O)C3CCC(=O)OCC(NC(=O)C4CCCN4C(=O)C(Cc4c[nH]c5ccccc45)NC2=O)C(=O)NC(CC(=O)OC1C)C(=O)NC(Cc1c[nH]c2ccccc12)C(=O)N3 (centres undefined),6,0,2,10,-10,nt,nt,nt
O=C(O)c1cccc(S(=O)(=O)Nc2ccc([N+](=O)[O-])cc2O)c1,3,-1,-10,-2,4,nt,nt,nt
CCOC(=O)C1(C)C=C(Nc2ccc(O)cc2)C(=O)N1c1ccc(O)cc1 (centres undefined),-40,14*,-54,-6,5,8,-39,-6
N#CCC[C@H]1CC[C@]2(CCCN(S(=O)(=O)c3ccccc3)C2)O1,4,-2,-1,9,3,nt,nt,nt
CCOC(=O)C1=C(COC(=O)c2ccccc2OC)NC(=O)NC1C (centres undefined),-1,1,-3,-2,-1,nt,nt,nt
CN(Cc1ccccc1)C(=O)OCc1cn(Cc2ccc(F)c(F)c2)nn1,-2,-2,1,2,2,nt,nt,nt
COc1ccc(NC(=O)c2cnc3sccn3c2=O)cc1,-4,-3,-8,2,-1,nt,nt,nt

# High-throughput results (PubChem)
